# Measurements reported in PubChem BioAssay (Tox21).
# Results filed as inconclusive are left out. Activity calls are given as the source filed them. Calls come from the whole dose curve; as a rule, active = well fitted inhibition curve with a large enough effect in the repeat runs; inconclusive = weak or mixed curves; inactive = no such curve, though single readings can be large or run the other way.
# Target: Estrogen receptor (Homo sapiens) (UniProt P03372)
# Assay: qHTS assay to identify small molecule antagonists of the estrogen receptor alpha (ER-alpha) signaling pathway using the BG1 cell line in the presence of 0.1 nM 17-beta-estradiol (AID 1259244); note: nearly all actives have a fitted effect of over 50% in size
# Settings: VM7Luc4E2 (BG1) ERE-luciferase, antagonist mode, 0.1 nM E2, 22 h; series mostly up to 92.4 µM; activity change, negative = inhibition: at the top concentration
# Description: National Center for Advancing Translational Sciences [NCATS]
# NIH Chemical Genomics Center [NCGC]
# U.S. Environmental Protection Agency [EPA]
# National Institutes of Environmental Health Sciences [NIEHS]
# National Toxicology Program [NTP]
# U.S. Food and Drug Administration [FDA]
# Estrogen receptor (ER), a member of the nuclear hormone receptor plays an important role in development, metabolic homeostasis and reproduction. Two subtypes of ER, ER-alpha and ER-beta, have similar expression patterns with some uniqueness in both types. Endocrine disrupting chemicals (EDCs) and their interactions with steroid hormone receptors like ER causes disruption of normal endocrine function. Therefore, it is important to understand the effect of environmental chemicals in ER signaling pathway. For identifying ER antagonists, VM7Luc4E2 cell line was used to screen against Tox21 compound libraries.
# VM7Luc4E2 cell line (provided by Denison MS, University of California) endogenously express full-length ER-alpha and is stably transfected with a plasmid containing four estrogen responsive elements (ERE) upstream of a luciferase reporter gene. The current screening for identification of ER-alpha inhibitors against Tox21 compound libraries used lower concentration (0.1 nM) of 17beta-Estradiol as a stimulator.
# Tox21 Assay Protocol Summary:
# VM7Luc4E2 cells were cultured in phenol red free assay medium containing 10% charcoal stripped FBS for 5 days prior to the assay. The cells were dispensed at 4,000 cells/well in 4 uL of assay medium into white wall/solid-bottom 1536-well plates (Corning Life Sciences, Corning, NY) using a Multidrop Combi (ThermoFisher Scientific, Waltham, MA) dispenser. After the assay plates were incubated at 37C and 5% CO2 for 24 hr, 23 nL of compounds dissolved in DMSO, positive controls or DMSO only was transferred to the assay plates by a Pintool station (Kalypsys, San Diego, CA). The transfer of compounds was followed by the addition of 1 uL of 0.1 nM (final concentration) agonist (17beta-Estradiol)/assay medium using a Flying Reagent Dispenser (FRD, Aurora Discovery, San Diego, CA). The plates were incubated at 37C and 5% CO2 for 22 hr. For luciferase reporter gene assay, 4 uL of ONE-Glo reagent (Promega Corporation, Madison, WI) was added to each well using the FRD and after 30 min incubation at room temperature luminescence intensity was measured using ViewLux plate reader (PerkinElmer, Shelton, CT).
# % is set by controls: 0 for no effect and ±100 for the full control effect; potency is the fitted concentration of half-maximal effect.
# Chain of Estrogen receptor (Homo sapiens) (P03372 whole entry, looked up): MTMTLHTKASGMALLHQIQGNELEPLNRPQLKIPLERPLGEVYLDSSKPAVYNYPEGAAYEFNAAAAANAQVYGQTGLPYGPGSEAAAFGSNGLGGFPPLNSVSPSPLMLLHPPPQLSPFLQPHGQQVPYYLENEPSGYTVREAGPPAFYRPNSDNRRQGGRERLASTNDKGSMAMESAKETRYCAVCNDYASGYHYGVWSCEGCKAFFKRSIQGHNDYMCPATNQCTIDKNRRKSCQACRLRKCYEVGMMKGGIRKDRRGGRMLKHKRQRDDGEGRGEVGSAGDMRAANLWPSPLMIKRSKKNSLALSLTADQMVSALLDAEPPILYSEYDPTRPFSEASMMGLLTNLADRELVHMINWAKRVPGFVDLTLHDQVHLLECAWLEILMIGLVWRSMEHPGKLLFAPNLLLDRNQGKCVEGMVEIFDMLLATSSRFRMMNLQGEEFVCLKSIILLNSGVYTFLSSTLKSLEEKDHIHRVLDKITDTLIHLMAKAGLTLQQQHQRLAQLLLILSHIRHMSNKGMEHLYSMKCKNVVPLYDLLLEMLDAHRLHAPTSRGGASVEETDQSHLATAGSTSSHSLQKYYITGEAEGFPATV
SMILES,"activity change, negative = inhibition",Potency
CC(C)(C)NC(N)=O,13.5% (inactive),
Cc1[nH]cnc1-c1ccc(Cl)cc1,29.5% [at 42.5 µM] (inactive),
C=C(C)C(=O)OCc1ccccc1,-7.69% (inactive),
O=C(OCc1ccccc1)C(=O)OCc1ccccc1,7.6% (inactive),
CCCCCCCC/C=C\CCCCCCCC(=O)OCCCC,-2.58% [at 19 µM] (inactive),
CC(=O)c1ccc2c(c1)Cc1ccccc1-2,31.2% (inactive),
CNS(=O)(=O)CCc1ccc2[nH]cc(C3CCN(C)CC3)c2c1,-0.429% [at 42.5 µM] (inactive),
Cc1ccc2ccc(Cl)cc2n1,-5.1% [at 42.5 µM] (inactive),
C=C(C)C(=O)OCC(C)(C)COC(=O)C(=C)C,6.16% (inactive),
Cc1cccc2nccnc12,3% (inactive),
CC(=O)NCCCCCC(=O)O,5.51% [at 42.5 µM] (inactive),
O=C1CCCC(=O)O1,4.34% (inactive),
O=S(O)(O)=S,19% [at 8.39 µM] (inactive),
CC(=O)NCc1c(I)c(NC(C)=O)c(I)c(C(=O)O)c1I,2.45% [at 42.5 µM] (inactive),
CCCCCCCCC(=O)Cl,-9.83% (inactive),
CCCCCCCCSCC,0.463% (inactive),
O=C(O)c1ccc(Cl)cc1Cl,19.9% (inactive),
CC(=O)CCCCn1c(=O)c2c(ncn2C)n(C)c1=O,10.6% [at 42.5 µM] (inactive),
O=C(O)CCSSCCC(=O)O,-8.68% (inactive),
CC(C)CC(=O)O,-24.4% (inactive),

SMILES,"activity change, negative = inhibition",Potency
O=C1c2ccccc2C(=O)c2cc(S(=O)(=O)O)ccc21,6.46% (inactive),
OCCC(F)(F)C(F)(F)C(F)(F)C(F)(F)C(F)(F)C(F)(F)C(F)(F)C(F)(F)F,-0.297% (inactive),
CCn1ccc(NS(=O)(=O)c2ccc(N)cc2)nc1=O,2.21% [at 42.5 µM] (inactive),
Cc1ccsc1/C=C/C1=NCCCN1C,-10.5% [at 42.5 µM] (inactive),
CC(N)C(=O)OC(C)(C)Cc1ccc(Cl)cc1 (stereo not given),0.0186% [at 42.5 µM] (inactive),
COCCOCCOCCOCCO,17.2% (inactive),
CN1CCN(CC(=O)N2c3ccccc3C(=O)Nc3cccnc32)CC1,8.49% [at 8.39 µM] (inactive),
CN(C)c1ccc(C=O)cc1,25.6% (inactive),
O=C1c2ccccc2C(=O)C1c1ccccc1,9.16% [at 42.5 µM] (inactive),
c1ccc2nccnc2c1,32.4% (inactive),
NNc1nnc(NN)c2ccccc12,22.6% [at 42.5 µM] (inactive),
COc1cc2c(cc1OC)[C@@H]1CC(=O)[C@@H](CC(C)C)CN1CC2,-9.58% [at 42.5 µM] (inactive),
Oc1ccccc1-c1nnco1,8.17% [at 42.5 µM] (inactive),
CCOc1cc(NC(C)=O)ccc1C(=O)OC,-5.79% [at 42.5 µM] (inactive),
COc1ccc(-c2cc(=O)c3c(O)cc(O[C@@H]4O[C@H](CO[C@@H]5O[C@@H](C)[C@H](O)[C@@H](O)[C@H]5O)[C@@H](O)[C@H](O)[C@H]4O)cc3o2)cc1O,4.7% [at 42.5 µM] (inactive),
O=C(CCN1CCN(CCO)CC1)N1c2ccccc2Sc2ccc(C(F)(F)F)cc21,1.39% [at 42.5 µM] (inactive),
Nc1ccc2cc(S(=O)(=O)O)cc(O)c2c1,-1.01% (inactive),
CC(=C(CCOC(=O)C(C)C)SSC(CCOC(=O)C(C)C)=C(C)N(C=O)Cc1cnc(C)nc1N)N(C=O)Cc1cnc(C)nc1N,8.05% [at 42.5 µM] (inactive),
CCCCCCN,-6.43% (inactive),
O=C(Nc1ccc(Cl)c(Cl)c1)C1CC1,,26.6 µM (active)
